Experimental data as given in ChEMBL document CHEMBL2218924, “A broad activity screen in support of a chemogenomic map for kinase signalling research and drug discovery” (Biochem J, 2013).

Assays:
[1] = target: Serine/threonine-protein kinase PAK 6 (Homo sapiens) (UniProt Q9NQU5); conditions: at 10 µM
[2] = target: PAS domain-containing serine/threonine-protein kinase (Homo sapiens) (UniProt Q96RG2); conditions: at 10 µM
[3] = target: Activated CDC42 kinase 1 (Homo sapiens) (UniProt Q07912); conditions: at 1 µM
Activated CDC42 kinase 1 (Homo sapiens), sequence (Q07912 whole entry, looked up): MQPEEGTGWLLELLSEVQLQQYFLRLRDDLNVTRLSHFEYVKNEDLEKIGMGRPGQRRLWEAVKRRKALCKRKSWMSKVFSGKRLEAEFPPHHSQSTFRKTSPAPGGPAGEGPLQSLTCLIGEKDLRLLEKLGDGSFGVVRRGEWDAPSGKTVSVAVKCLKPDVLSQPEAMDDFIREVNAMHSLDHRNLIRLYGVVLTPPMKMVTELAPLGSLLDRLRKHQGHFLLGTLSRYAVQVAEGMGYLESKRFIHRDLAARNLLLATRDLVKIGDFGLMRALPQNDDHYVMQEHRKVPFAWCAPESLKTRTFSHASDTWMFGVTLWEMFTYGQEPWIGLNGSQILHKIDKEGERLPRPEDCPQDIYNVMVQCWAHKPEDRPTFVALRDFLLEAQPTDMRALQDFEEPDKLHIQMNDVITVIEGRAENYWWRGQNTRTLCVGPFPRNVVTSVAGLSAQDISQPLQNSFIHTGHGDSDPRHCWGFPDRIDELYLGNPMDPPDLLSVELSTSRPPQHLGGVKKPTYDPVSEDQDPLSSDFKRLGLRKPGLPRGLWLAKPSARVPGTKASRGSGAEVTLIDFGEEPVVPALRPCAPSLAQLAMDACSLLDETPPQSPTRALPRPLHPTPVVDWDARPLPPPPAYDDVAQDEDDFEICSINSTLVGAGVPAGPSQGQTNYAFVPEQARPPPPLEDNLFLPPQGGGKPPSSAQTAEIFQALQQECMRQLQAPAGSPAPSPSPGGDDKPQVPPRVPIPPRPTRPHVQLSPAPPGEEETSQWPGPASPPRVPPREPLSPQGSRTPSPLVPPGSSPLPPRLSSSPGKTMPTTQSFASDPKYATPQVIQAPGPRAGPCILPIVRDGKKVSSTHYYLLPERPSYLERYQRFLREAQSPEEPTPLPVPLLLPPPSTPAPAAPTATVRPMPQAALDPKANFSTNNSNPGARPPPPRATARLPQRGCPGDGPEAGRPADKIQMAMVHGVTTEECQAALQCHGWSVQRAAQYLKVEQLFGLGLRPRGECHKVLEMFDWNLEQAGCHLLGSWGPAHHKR

[4] = target: Activated CDC42 kinase 1 (Homo sapiens) (UniProt Q07912); conditions: at 10 µM
[5] = target: ALK tyrosine kinase receptor (Homo sapiens) (UniProt Q9UM73); conditions: at 1 µM
ALK tyrosine kinase receptor (Homo sapiens), sequence (Q9UM73 19-1620 limits assumed): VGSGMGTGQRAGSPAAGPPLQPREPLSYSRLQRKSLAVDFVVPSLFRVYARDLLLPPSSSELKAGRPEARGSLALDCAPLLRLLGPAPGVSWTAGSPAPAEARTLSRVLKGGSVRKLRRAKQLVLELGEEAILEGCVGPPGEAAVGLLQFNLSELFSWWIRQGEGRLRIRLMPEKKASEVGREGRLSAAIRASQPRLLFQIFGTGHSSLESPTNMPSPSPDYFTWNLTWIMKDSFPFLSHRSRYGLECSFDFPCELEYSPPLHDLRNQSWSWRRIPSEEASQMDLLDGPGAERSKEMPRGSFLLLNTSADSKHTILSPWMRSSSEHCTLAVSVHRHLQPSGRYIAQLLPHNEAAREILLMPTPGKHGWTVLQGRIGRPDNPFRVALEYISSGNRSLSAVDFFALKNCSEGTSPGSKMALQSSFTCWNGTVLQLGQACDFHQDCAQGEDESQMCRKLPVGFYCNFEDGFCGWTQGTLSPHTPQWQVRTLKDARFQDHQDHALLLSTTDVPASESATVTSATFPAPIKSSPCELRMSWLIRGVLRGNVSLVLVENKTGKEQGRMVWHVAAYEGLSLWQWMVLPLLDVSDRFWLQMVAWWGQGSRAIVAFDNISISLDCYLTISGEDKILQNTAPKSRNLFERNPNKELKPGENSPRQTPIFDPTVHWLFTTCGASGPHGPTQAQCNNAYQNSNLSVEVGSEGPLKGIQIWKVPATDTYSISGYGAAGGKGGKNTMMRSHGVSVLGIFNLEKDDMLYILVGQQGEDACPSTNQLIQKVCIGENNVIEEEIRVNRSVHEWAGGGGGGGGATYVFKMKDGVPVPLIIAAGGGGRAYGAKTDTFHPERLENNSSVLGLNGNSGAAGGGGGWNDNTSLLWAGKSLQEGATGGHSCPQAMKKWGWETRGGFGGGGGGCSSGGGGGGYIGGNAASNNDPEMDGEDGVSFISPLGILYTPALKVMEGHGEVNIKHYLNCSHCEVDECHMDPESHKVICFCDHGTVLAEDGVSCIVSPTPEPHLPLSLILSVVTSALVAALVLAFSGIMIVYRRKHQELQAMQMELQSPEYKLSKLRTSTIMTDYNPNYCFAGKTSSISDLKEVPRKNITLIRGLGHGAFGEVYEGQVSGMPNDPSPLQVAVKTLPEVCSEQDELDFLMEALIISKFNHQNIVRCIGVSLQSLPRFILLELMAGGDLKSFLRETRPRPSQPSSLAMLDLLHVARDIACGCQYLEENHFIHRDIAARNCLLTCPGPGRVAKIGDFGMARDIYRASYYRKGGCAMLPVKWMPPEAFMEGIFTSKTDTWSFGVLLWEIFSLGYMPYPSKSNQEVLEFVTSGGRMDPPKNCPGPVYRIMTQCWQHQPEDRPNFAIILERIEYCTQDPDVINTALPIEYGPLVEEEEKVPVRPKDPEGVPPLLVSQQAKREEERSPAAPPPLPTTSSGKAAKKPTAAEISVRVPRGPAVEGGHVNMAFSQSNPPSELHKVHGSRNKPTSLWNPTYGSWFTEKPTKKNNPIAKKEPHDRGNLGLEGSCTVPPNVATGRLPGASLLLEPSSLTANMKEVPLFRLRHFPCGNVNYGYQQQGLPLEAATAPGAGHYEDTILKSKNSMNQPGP

[6] = target: ALK tyrosine kinase receptor (Homo sapiens) (UniProt Q9UM73); conditions: at 10 µM
[7] = target: Serine/threonine-protein kinase PAK 6 (Homo sapiens) (UniProt Q9NQU5); conditions: at 1 µM
[8] = target: T1, Activin receptor type-1B (Homo sapiens) (UniProt P36896); conditions: at 1 µM
T1 sequence (whole entry): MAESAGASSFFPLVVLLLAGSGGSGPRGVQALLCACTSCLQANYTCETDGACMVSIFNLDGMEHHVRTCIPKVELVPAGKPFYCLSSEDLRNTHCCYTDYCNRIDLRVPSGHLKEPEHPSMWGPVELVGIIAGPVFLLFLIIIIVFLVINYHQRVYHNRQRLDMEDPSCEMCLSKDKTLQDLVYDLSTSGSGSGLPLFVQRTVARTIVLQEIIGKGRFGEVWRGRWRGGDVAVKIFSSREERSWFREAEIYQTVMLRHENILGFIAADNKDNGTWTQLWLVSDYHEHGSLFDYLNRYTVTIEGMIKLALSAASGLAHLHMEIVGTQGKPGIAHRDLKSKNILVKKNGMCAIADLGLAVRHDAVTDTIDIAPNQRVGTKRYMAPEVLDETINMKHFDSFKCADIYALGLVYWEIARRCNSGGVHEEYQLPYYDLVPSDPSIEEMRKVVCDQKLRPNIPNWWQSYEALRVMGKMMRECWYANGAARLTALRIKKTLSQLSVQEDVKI

[9] = target: T1, Activin receptor type-1B (Homo sapiens); conditions: at 10 µM
[10] = target: T2, AMP-activated protein kinase (AMPK) alpha-1/beta-1/gamma-1 (Homo sapiens) (UniProt P54619+Q9Y478+Q13131); conditions: at 1 µM
T2 sequence (P54619 whole entry): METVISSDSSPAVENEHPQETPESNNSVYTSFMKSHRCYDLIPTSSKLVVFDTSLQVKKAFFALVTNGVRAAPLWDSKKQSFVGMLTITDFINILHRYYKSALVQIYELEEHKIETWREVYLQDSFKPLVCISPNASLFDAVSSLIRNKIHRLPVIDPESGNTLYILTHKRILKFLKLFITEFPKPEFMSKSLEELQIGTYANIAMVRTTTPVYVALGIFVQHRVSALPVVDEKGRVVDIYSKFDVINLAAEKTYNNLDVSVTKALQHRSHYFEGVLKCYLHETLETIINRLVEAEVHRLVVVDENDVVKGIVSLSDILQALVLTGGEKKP
T2 sequence (Q13131 whole entry partner): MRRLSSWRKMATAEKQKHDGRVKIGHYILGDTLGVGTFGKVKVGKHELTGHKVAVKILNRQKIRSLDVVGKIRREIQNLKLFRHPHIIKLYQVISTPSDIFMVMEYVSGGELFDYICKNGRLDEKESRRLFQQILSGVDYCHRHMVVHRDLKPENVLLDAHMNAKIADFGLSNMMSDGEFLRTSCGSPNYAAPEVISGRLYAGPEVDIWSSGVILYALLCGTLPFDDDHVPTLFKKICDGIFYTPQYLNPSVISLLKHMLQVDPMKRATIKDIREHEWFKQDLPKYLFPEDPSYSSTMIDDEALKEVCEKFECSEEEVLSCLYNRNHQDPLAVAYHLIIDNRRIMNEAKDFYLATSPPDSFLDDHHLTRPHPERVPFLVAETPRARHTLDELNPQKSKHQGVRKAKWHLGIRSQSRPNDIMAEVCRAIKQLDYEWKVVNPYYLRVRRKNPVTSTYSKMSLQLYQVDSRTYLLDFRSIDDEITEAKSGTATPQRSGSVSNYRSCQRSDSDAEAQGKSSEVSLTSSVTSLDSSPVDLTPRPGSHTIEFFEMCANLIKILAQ
T2 sequence (Q9Y478 2-270 partner limits assumed): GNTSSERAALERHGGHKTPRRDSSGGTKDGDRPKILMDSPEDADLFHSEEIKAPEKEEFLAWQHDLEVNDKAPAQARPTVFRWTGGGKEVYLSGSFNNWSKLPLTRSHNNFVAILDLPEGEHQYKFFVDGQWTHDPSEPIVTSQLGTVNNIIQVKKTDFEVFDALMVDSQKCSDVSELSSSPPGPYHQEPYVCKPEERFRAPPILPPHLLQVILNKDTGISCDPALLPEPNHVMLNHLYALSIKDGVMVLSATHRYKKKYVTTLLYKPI

[11] = target: T2, AMP-activated protein kinase (AMPK) alpha-1/beta-1/gamma-1 (Homo sapiens); conditions: at 10 µM
[12] = target: T3, AMP-activated protein kinase, AMPK (Homo sapiens) (UniProt P54646+O43741+P54619+Q9UGJ0+Q9Y478+Q13131+Q9UGI9); conditions: at 1 µM
[13] = target: T4, NUAK family SNF1-like kinase 1 (Homo sapiens) (UniProt O60285); conditions: at 10 µM
T4 sequence (whole entry): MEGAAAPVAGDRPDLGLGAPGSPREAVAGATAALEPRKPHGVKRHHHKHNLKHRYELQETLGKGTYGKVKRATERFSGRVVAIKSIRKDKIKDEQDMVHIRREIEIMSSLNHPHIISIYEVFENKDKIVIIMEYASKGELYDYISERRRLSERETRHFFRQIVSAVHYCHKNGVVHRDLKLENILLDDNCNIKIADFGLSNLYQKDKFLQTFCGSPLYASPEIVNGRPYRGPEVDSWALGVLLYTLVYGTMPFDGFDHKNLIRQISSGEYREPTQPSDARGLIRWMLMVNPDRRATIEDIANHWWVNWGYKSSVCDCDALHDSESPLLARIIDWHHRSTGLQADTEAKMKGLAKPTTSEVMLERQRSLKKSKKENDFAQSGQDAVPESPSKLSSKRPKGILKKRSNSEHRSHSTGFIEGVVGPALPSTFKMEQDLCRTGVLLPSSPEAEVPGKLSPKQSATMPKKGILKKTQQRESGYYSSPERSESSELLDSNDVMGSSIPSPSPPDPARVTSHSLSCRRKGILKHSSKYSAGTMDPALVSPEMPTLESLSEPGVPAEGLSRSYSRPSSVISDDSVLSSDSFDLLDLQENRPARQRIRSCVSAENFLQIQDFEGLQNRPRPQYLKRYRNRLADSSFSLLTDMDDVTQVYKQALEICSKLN

[14] = target: T5, Mitogen-activated protein kinase kinase kinase 5 (Homo sapiens) (UniProt Q99683); conditions: at 1 µM
T5 sequence (whole entry): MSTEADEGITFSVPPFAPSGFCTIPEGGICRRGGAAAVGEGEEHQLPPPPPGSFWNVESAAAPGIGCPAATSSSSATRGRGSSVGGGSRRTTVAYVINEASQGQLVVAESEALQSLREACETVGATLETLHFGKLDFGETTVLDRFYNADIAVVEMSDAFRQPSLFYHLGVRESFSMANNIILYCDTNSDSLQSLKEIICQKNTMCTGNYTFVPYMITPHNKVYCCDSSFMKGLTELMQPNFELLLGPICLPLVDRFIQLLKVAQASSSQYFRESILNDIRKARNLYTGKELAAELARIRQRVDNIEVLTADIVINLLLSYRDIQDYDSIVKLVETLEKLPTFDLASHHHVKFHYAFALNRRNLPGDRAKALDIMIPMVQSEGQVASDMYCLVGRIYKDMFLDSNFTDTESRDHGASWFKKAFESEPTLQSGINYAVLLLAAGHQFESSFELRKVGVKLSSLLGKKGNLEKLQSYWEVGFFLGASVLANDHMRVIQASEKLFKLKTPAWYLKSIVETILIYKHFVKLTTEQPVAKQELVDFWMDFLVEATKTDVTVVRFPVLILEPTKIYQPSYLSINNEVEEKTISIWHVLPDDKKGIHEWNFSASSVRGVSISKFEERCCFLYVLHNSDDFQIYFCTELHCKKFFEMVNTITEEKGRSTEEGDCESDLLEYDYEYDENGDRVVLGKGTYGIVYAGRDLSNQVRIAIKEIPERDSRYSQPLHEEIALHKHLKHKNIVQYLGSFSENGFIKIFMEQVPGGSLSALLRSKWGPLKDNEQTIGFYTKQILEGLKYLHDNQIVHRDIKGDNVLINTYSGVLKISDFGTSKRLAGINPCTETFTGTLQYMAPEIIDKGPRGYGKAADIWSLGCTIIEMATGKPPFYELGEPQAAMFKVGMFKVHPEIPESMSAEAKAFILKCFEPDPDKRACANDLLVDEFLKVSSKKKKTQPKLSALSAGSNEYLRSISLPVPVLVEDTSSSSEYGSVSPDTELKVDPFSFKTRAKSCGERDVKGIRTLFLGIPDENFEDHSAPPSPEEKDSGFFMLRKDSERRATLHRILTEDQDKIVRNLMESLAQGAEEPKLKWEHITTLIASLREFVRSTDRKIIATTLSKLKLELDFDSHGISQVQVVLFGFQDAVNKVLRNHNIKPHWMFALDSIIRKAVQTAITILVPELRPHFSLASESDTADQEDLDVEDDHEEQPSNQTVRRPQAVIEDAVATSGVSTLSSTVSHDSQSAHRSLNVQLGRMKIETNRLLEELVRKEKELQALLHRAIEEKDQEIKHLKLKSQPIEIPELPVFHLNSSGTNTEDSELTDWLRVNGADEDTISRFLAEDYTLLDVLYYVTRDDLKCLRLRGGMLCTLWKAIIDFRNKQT

[15] = target: T3, AMP-activated protein kinase, AMPK (Homo sapiens); conditions: at 10 µM
[16] = target: Serine/threonine-protein kinase PAK 4 (Homo sapiens) (UniProt O96013); conditions: at 10 µM
Serine/threonine-protein kinase PAK 4 (Homo sapiens), sequence (O96013 whole entry, looked up): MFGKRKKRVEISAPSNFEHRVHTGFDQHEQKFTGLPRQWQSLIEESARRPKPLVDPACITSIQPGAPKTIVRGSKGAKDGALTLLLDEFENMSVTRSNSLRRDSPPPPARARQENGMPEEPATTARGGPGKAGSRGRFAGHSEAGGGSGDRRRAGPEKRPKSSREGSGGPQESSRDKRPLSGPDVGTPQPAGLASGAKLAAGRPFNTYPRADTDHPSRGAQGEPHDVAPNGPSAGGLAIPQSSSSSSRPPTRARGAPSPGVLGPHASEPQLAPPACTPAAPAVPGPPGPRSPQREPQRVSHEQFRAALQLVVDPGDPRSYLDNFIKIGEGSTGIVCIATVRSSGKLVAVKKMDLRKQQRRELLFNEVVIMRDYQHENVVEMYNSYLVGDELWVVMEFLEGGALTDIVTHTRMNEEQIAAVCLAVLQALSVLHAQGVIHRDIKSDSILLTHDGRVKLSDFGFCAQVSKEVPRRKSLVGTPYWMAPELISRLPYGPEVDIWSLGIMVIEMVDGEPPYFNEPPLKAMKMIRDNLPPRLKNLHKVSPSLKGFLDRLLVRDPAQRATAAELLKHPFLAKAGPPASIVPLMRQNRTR

[17] = target: T4, NUAK family SNF1-like kinase 1 (Homo sapiens); conditions: at 1 µM
[18] = target: Serine/threonine-protein kinase PAK 4 (Homo sapiens) (UniProt O96013); conditions: at 1 µM
[19] = target: Serine/threonine-protein kinase PAK 5 (Homo sapiens) (UniProt Q9P286); conditions: at 1 µM
[20] = target: Serine/threonine-protein kinase PAK 5 (Homo sapiens) (UniProt Q9P286); conditions: at 10 µM

Serine/threonine-protein kinase PAK 6 (Homo sapiens), sequence (Q9NQU5 whole entry, looked up, the tested form may be a part): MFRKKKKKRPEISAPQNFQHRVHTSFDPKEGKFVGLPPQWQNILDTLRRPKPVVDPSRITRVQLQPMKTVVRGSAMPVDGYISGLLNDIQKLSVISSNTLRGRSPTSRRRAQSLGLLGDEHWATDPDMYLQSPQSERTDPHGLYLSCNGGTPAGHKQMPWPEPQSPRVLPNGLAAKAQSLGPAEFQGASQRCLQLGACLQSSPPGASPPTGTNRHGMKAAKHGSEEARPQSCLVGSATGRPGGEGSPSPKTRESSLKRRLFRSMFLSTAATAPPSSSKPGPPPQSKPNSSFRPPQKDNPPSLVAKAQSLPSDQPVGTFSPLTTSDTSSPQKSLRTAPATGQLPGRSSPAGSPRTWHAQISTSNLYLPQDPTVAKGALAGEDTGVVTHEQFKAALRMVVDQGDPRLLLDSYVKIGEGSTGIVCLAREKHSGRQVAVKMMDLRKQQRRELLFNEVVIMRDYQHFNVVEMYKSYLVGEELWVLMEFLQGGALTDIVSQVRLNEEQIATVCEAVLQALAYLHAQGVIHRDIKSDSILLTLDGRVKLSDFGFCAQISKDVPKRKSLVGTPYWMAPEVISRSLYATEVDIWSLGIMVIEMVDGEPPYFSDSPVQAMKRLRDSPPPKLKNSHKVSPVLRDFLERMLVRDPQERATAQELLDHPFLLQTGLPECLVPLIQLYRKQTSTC

Compound | residual activity [1] | residual activity [2] | residual activity [3] | residual activity [4] | residual activity [5] | residual activity [6] | residual activity [7] | residual activity [8] | residual activity [9] | residual activity [10] | residual activity [11] | residual activity [12] | residual activity [13] | residual activity [14] | residual activity [15] | residual activity [16] | residual activity [17] | residual activity [18] | residual activity [19] | residual activity [20]
O=c1cc(N2CCOCC2)oc2c(-c3ccccc3)cccc12 | 77% | 59% | 76% | 58% | 73% | 53% |  |  |  |  |  |  |  |  |  |  |  |  |  | 
N#Cc1c(NC(=O)c2cccc3ccccc23)sc2c1CCCC2 | 66% | 96% | 85% | 61% | 80% | 91% | 100% | 87% | 93% | 86% | 97% | 98% | 92% | 88% |  |  |  |  |  | 
Nc1nccc(-c2c(-c3ccc(F)cc3)ncn2C2CCNCC2)n1 |  |  |  | 39% |  |  |  |  | 40% |  |  |  | 77% |  | 70% |  |  |  |  | 
Cc1cc(C)c(/C=C2\C(=O)Nc3ccccc32)[nH]1 | 62% |  | 52% | 18% | 37% | 13% |  |  |  | 55% | 29% |  | 19% |  |  | 69% | 35% |  |  | 
CCOc1nc(NC(=O)Cc2cc(OC)ccc2OC)cc(N)c1C#N | 77% |  | 73% | 58% | 81% | 69% | 100% |  |  |  |  |  |  |  |  |  |  |  |  | 
O=C(Nc1nc2ccccc2n1CCN1CCOCC1)c1cccc([N+](=O)[O-])c1 |  | 84% | 81% | 55% | 70% | 75% |  |  |  |  |  | 79% | 66% | 113% | 83% |  |  |  |  | 
O=S(=O)(c1cccc2cnccc12)N1CCCNCC1 |  |  |  |  |  | 74% |  |  |  |  |  |  | 52% |  |  | 101% |  | 106% |  | 
Nc1nc(Nc2ccc(S(N)(=O)=O)cc2)nn1C(=O)c1c(F)cccc1F | 34% |  | 50% | 9% | 77% | 38% | 79% | 100% | 47% | 58% | 11% | 47% | 7% | 102% | 15% | 17% | 4% |  | 71% | 24%
COc1cc2nccc(Oc3ccc(NC(=O)Nc4cc(C)on4)c(Cl)c3)c2cc1OC | 54% | 62% | 20% | 6% |  |  | 104% | 105% | 57% |  |  |  |  |  | 82% |  |  |  | 82% | 52%
CCCCc1c(-c2ccc(O)cc2)[nH]c2nccnc12 | 47% |  | 26% | 6% | 71% | 37% | 94% | 88% | 34% | 85% | 71% | 75% | 16% | 93% | 67% |  | 12% |  | 56% | 36%
Nc1ncnc2[nH]nc(Nc3ccc(F)cc3)c12 | 81% | 62% | 60% | 17% | 82% | 67% | 102% | 114% | 77% | 100% | 69% | 99% | 90% |  | 65% |  | 98% | 111% | 104% | 97%
CCN1/C(=C/C(C)=O)Sc2ccc(OC)cc21 |  |  | 81% | 64% |  |  |  | 122% |  | 79% | 54% |  |  |  |  |  |  |  |  | 80%
O=S(=O)(NCCNC/C=C/c1ccc(Br)cc1)c1cccc2cnccc12 | 55% | 81% | 77% | 43% |  |  |  |  |  | 52% | 15% | 60% | 11% |  | 19% |  | 42% |  |  | 
CC(C)[C@H](CO)Nc1nc(Nc2cc(N)cc(Cl)c2)c2ncn(C(C)C)c2n1 | 5% |  | 29% | 9% |  |  | 26% | 122% | 117% |  |  | 87% | 13% |  | 50% |  | 44% |  | 57% | 12%
O=C(c1ccccc1)c1ccc(N2CCOCC2)cc1O | 85% | 78% | 94% | 72% | 78% |  | 82% | 123% |  | 98% | 72% | 89% | 90% | 91% | 81% |  |  |  | 92% | 114%
CC(C)(C)c1nc2c3ccc(F)cc3c3c(=O)[nH]ccc3c2[nH]1 | 68% |  | 10% | 0% | 30% | 11% |  |  |  | 33% | 31% | 20% | 9% | 81% | 23% |  | 8% |  |  | 
Nc1ncnc2c1cnn2-c1ccccc1 | 86% | 92% | 91% | 61% | 79% |  | 92% |  |  | 96% | 90% |  | 87% | 100% | 83% |  | 99% |  | 92% | 
O=c1c(-c2ccc(F)cc2)c(-c2ccncc2)[nH]n1-c1ccc(Cl)cc1 |  |  |  | 66% |  | 65% |  |  | 22% |  |  |  |  | 100% |  |  |  |  |  | 
